Screens as filed in PubChem BioAssay.
GALK inh – blocks human galactokinase activity | Purified GALK, Kinase-Glo residual ATP luminescence | Potency, µM (top dose mostly 57.5 µM), usual class: inhibitors | hit rate 0.007% among 270,000 | AID 1868
Target sequence (P51570 whole entry, looked up): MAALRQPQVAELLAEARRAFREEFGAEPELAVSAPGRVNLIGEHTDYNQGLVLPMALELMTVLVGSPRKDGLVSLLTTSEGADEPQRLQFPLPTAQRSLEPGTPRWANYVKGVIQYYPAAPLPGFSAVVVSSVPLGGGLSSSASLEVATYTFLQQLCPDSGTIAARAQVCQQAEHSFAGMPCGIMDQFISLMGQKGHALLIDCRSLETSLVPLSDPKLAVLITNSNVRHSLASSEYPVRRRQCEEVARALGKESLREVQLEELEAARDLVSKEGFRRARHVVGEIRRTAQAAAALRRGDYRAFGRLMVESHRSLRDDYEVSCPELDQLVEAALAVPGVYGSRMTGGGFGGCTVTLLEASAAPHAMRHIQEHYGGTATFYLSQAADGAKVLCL
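Kinase-Glo Plus luminescence measured ATP left after a 1 h room-temperature reaction. The reaction used 5 nM GALK, 100 uM galactose and 35 uM ATP at pH 8.0 (20 mM HEPES, 5 mM MgCl2, 60 mM NaCl, 1 mM DTT, 0.01% BSA).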
Gal4-VP16 FLuc – Gal4-VP16 reporter inhibition counter-screen. Potency, µM (series often up to 53.6 µM), most hits filed as inhibitors. hit rate 3.5% among 310,000. Drosophila S2 Gal4-VP16 UAS-luciferase, luminescence, 20 h;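 also: Gal4-VP16 expression switched on by copper sulfate through the metallothionein promoter; nearly all actives have a fitted effect of over 50% in size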
Coupling enz – inhibits coupling enzyme system, counter-screen for aldolase hits; coupling enzyme system counterscreen, AmpLite Red fluorescence; activity change, negative = inhibition, % at 58.2 µM, hits read low; hit rate 0.67% among 290,000; AID 2472; in the data active = activity change below about -30%
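Activity here indicates interference with the coupling reaction, not aldolase inhibition. Compounds at 57.5 uM final met coupling enzymes for 10 min at RT; substrate and AmpLite Red detection followed, with a 525/598 nm fluorescence read after 20 min.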
TrxR1 inh – inhibitors of rat thioredoxin reductase 1; O89049; recombinant rTrxR1, NADPH fluorescence consumption, selenite substrate; Potency, µM (doses to about 114 µM), actives largely listed as inhibitors; hit rate 1% among 390,000; also: nearly all actives have a fitted effect of over 65% in size
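Rat TrxR1 (90 nM in the dispensed reagent) was pre-reduced with 400 uM NADPH for 5 min at room temperature, then incubated with compound for 15 min. After 400 uM selenite was added, NADPH fluorescence (Ex 340/Em 450 nm) was followed for 8 min.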
TrxR1 substrate – rat thioredoxin reductase 1 substrate activity | O89049 | purified TrxR1 substrate turnover, NADPH consumption readout | Potency, µM (series often up to 114 µM) | hit rate 0.01% among 390,000 | AID 588456; also: nearly all actives have a fitted effect of over 50% in size
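Rat TrxR1, dispensed at 90 nM, was prereduced with 400 uM NADPH (final) for 5 min at ~22 deg C, then incubated with compound 15 min before 400 uM selenite. A first-read NADPH fluorescence drop versus no-compound background flagged substrates.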
RORg inh – inhibitors of mouse ROR gamma transcriptional activity; P51450; Drosophila S2 Gal4-RORgamma UAS-luciferase reporter, 20 h; Potency, µM (doses to about 53.6 µM), hits mostly inhibitors; hit rate 5.4% among 310,000; AID 2551; also: nearly all actives have a fitted effect of over 60% in size
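Read-out: Photinus luciferase luminescence; inhibitors lower reporter signal. Insect Schneider cells with Gal4-ROR gamma fusion under metallothionein promoter, UAS reporter; 700 uM final copper sulfate induction, 20 hr, ambient temperature.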
Hits are given with their value; – = inactive; ? = inconclusive; · = no result shown; [ ] = another dose, or the depositor's remark. The list is not random: actives were taken first. Their share in the collection is about 5.9%. Unless noted, calls follow the shape of the dose curve; as a rule, active = well fitted curve in the direction sought with a large enough effect; inconclusive = small, poorly fitted or top-dose-only effect, or another doubt; inactive = no such curve, though single readings can be large; an effect the other way counts as inactive or inconclusive.

SMILES | GALK inh | Gal4-VP16 FLuc | Coupling enz | TrxR1 inh | TrxR1 substrate | RORg inh
C/C(=N\NC(=O)CSc1nc2ccccc2o1)c1ccc(O)cc1 | – | – | – | – | – | 11µM
COc1ccc(C(=O)Oc2c(Sc3ccc(C)cc3)c(C)nn2C(C)(C)C)cc1OC | · | · | · | – | – | ·
Cc1cc(C)n(-c2ncc3c(n2)N(CCO)CCOC3=O)n1 | – | – | – | – | – | –
Cc1cc(/C=C2/SC(=S)N(c3ccc([N+](=O)[O-])cc3)C2=O)c(C)n1-c1cccnc1 | · | 0.89µM | – | – | – | 3.2µM
CCC/C(O)=C1\C(=O)CC(C)(C)CC1=Nc1ccccc1O | – | ? | – | – | – | –
COc1ccccc1C(=O)NNC(=O)c1csc(N2CCOCC2)n1 | · | · | · | – | – | ·
NNc1nc2ccc(F)cc2s1 | – | ? | – | – | – | ?
CC(=O)Nc1ccc(S(=O)(=O)CCC(=O)O)cc1 | – | – | – | – | – | –
O=C(c1ccc(Cl)cc1)N1CCN(c2ccnc3cc(Cl)ccc23)CC1 | – | 25µM | – | – | – | ?
Cc1ccc(CSc2nnc(SCC(=O)N/N=C/c3ccc(C(=O)O)cc3)s2)cc1 | · | ? | – | – | – | 5.6µM
Oc1ccccc1-c1nnc(-c2ccc(C(F)(F)F)cc2)o1 | – | 6.31µM | – | – | – | 3.55µM
CC(C)C[C@H](NC(=O)c1nc[nH]c1C(=O)NC(c1ccccc1)c1ccccc1)C(=O)OC(C)(C)C | – | 3.5µM | – | – | – | 0.71µM
Fc1cccc(-c2n[nH]c(=S)n2-c2ccccc2)c1 | – | 7.9µM | – | – | – | 8.9µM
O=C(NNC(=S)Nc1ccccc1C(F)(F)F)C1CC1 | – | – | – | – | – | 20µM
S=c1[nH]nc(-c2ccncc2)n1/N=C/C=C/c1ccco1 | – | – | – | ? | – | ?
COc1ccc(CNC(=O)C2CCCN2)cc1OC (stereo not drawn) | – | – | – | – | – | –
C=CCC1(C)OC=Cc2nc3cc(Cl)c(Cl)cc3nc21 (stereo not drawn) | · | –[10 µM] | – | · | · | –[10 µM]
CCCn1c(=O)c(C(=O)Nc2cccc(C)c2)c(O)c2ccccc21 | – | 13µM | – | – | – | ?
CCOC(=O)c1cnc(-n2nc(C)cc2C)[nH]c1=O | – | – | – | – | – | 6.3µM
C=C(C)COc1ccc(-c2[nH]ncc2Oc2ccccc2OCC)c(O)c1 | – | – | – | – | – | –
Oc1ccc2ccccc2c1C=Nc1ccccc1-c1nc2ccccc2[nH]1 | – | ? | -32 | – | – | ?
Cc1ccc(N2C(=O)C(Cl)=C(Nc3c(C)n(C)n(-c4ccccc4)c3=O)C2=O)cc1 | – | ? | – | 18µM | – | –
CC12CNCC(C)(CN(C3(O)C(=O)Nc4ccc(Br)cc43)C1)C2=O (stereo not drawn) | – | – | – | – | – | –
Cn1ccnc1SCC(=O)N(C1CCCCC1)C1CCCCC1 | – | ? | – | – | – | 11µM
Cc1nn(C)cc1/C=N/NC(=O)C1(O)c2ccccc2-c2ccccc21 | · | 3.5µM | – | – | – | –
SMILES | GALK inh | Gal4-VP16 FLuc | Coupling enz | TrxR1 inh | TrxR1 substrate | RORg inh
CCOC(=O)c1c(-c2ccc(C)o2)csc1NC(=O)CSc1nnnn1-c1ccccc1 | – | 7.9µM | – | 2.8µM | – | 11µM
CN1CCN(C(=O)CNC(=O)Cc2ccc(Cl)cc2)CC1 | – | · | – | – | – | ·
COC(=O)c1ccc(NC(=O)n2ncc3c(C)cccc32)cc1 | · | · | · | – | – | ·
Cc1cccc(OCCCSc2nc3ccccc3[nH]2)c1 | – | – | – | – | – | –
CC(=O)N1CCc2cc(CNC(=O)c3ccccc3Br)ccc21 | · | · | · | – | – | ·
CC(=O)Oc1ccccc1/C=C/c1ccc2ccccc2[n+]1C | – | – | – | 20µM | – | –
Oc1ccc2ccccc2c1/C=N/c1nc2c(s1)CCCC2 | – | ? | -40 | – | – | ?
c1coc(-c2nc(-c3ccco3)c(-c3ccco3)nc2-c2ccco2)c1 | – | – | – | 2.8µM | – | –
CCOc1ccccc1/C=N/NC(=O)c1nnn(-c2nonc2N)c1CN1CCCCCC1 | · | · | · | – | – | ·
CC(NC(=O)CN1C(=O)c2cccnc2Oc2ccc(Cl)cc21)c1ccccc1 (stereo not drawn) | · | · | · | – | – | ·
COc1ccc(NC(=O)/C(C#N)=C/c2ccc(Sc3nncn3C)c([N+](=O)[O-])c2)cc1 | – | 22µM | – | 50µM | – | –
CCC(=O)N1CCCc2cc(S(=O)(=O)N3CCCc4ccccc43)ccc21 | – | – | – | – | – | –
O=C1c2ccccc2NC(c2ccc(-c3ccc(Br)cc3)o2)N1O (stereo not drawn) | – | ? | – | – | – | 7.1µM
